Reference: paper PMC11006913
Substitutions are numbered along the chain they refer to.

Columns and labels:
Assay in all cases: PBM; 200 nM protein, PBS
Conditions in all cases: dsDNA, one strand shown
SIX6 [1] = molecular target: T1, SIX6 (Homo sapiens, UniProt O95475 114-200, L167I)
T1 sequence: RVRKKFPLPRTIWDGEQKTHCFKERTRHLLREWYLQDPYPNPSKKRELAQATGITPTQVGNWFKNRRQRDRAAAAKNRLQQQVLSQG

SIX6 [2] = molecular target: T2, SIX6 (Homo sapiens, UniProt O95475 114-200, L143V)
T2 sequence: T1 sequence with L30V, I54L

SIX6 [3] = molecular target: T3, SIX6 (Homo sapiens, UniProt O95475 114-200, H141N)
T3 sequence: T1 sequence with H28N, I54L

SIX6 [4] = molecular target: T4, SIX6 (Homo sapiens, UniProt O95475 114-200, T165P)
T4 sequence: T1 sequence with T52P, I54L

SIX6 [5] = molecular target: T5, SIX6 (Homo sapiens, UniProt O95475 114-200, L167M)
T5 sequence: T1 sequence with I54M

SIX6 [6] = molecular target: T6, SIX6 (Homo sapiens, UniProt O95475 114-200, L143M)
T6 sequence: T1 sequence with L30M, I54L

SIX6 [7] = molecular target: T7, SIX6 (Homo sapiens, UniProt O95475 114-200, L143I)
T7 sequence: T1 sequence with L30I, I54L

SIX6 [8] = molecular target: T8, SIX6 (Homo sapiens, UniProt O95475 114-200, T165G)
T8 sequence: T1 sequence with T52G, I54L

HOXA2 [9] = molecular target: HOXA2 (Homo sapiens, UniProt O43364 129-215, R185T)
SIX6 [10] = molecular target: T9, SIX6 (Homo sapiens, UniProt O95475 114-200, T139Q)
T9 sequence: T1 sequence with T26Q, I54L

SIX6 [11] = molecular target: T10, SIX6 (Homo sapiens, UniProt O95475 114-200, T165A)
T10 sequence: T1 sequence with T52A, I54L

HOXA2 [12] = molecular target: HOXA2 (Homo sapiens, UniProt O43364 129-215, R185K)
SIX6 [13] = molecular target: T11, SIX6 (Homo sapiens, UniProt O95475 114-200, L167V)
T11 sequence: T1 sequence with I54V

SIX6 [14] = molecular target: T12, SIX6 (Homo sapiens, UniProt O95475 114-200)
T12 sequence: T1 sequence with I54L

SIX6 [15] = molecular target: T13, SIX6 (Homo sapiens, UniProt O95475 114-200, T165I)
T13 sequence: T1 sequence with T52I, I54L

HOXA2 [16] = molecular target: HOXA2 (Homo sapiens, UniProt O43364 129-215, Y150S)
HOXA2 [17] = molecular target: HOXA2 (Homo sapiens, UniProt O43364 129-215)
HOXB9 [18] = molecular target: HOXB9 (Homo sapiens, UniProt P17482 171-250)
HOXB9 [19] = molecular target: HOXB9 (Homo sapiens, UniProt P17482 171-250, R186Q)
Chain of HOXB9 (Homo sapiens, UniProt P17482 171-250, R186Q) (P17482 171-250 R186Q): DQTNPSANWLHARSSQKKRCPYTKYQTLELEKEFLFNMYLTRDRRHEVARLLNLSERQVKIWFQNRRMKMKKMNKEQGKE

Chain of HOXA2 (Homo sapiens, UniProt O43364 129-215, R185T) (O43364 129-215 R185T): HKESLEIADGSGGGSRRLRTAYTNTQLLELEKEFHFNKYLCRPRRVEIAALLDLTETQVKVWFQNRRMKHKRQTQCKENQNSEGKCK
Chain of HOXA2 (Homo sapiens, UniProt O43364 129-215, Y150S) (O43364 129-215 Y150S): as the sequence (O43364 129-215 R185T) above, with Y22S, T57R counted along it
Chain of HOXA2 (Homo sapiens, UniProt O43364 129-215, R185K) (O43364 129-215 R185K): as the sequence (O43364 129-215 R185T) above, with T57K counted along it
Chain of HOXA2 (Homo sapiens, UniProt O43364 129-215) (O43364 129-215): as the sequence (O43364 129-215 R185T) above, with T57R counted along it
Chain of HOXB9 (Homo sapiens, UniProt P17482 171-250) (P17482 171-250): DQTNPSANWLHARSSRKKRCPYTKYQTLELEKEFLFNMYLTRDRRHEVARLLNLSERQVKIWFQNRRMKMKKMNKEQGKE

Question: Which binding signal (SIX6 [1]) does the source give for CCCCGGGG here?
Answer: Its binding signal is 9.12 upbm affinity estimate (log intensity, higher = more binding, comparable within an allelic series).

Question: And the binding signal (SIX6 [2])?
Answer: Its binding signal is 8.92 upbm affinity estimate (log intensity, higher = more binding, comparable within an allelic series).

Question: And the binding signal (SIX6 [3])?
Answer: Its binding signal is 9.16 upbm affinity estimate (log intensity, higher = more binding, comparable within an allelic series).

Question: What about the binding signal (SIX6 [4]) of the same sequence?
Answer: Its binding signal is 8.88 upbm affinity estimate (log intensity, higher = more binding, comparable within an allelic series).

Question: What about the binding signal (SIX6 [5]) of the same sequence?
Answer: The binding signal was 9.05 upbm affinity estimate (log intensity, higher = more binding, comparable within an allelic series).

Question: What about the binding signal (SIX6 [6]) of the same sequence?
Answer: Its binding signal is 9.06 upbm affinity estimate (log intensity, higher = more binding, comparable within an allelic series).

Question: And the binding signal (SIX6 [7])?
Answer: The binding signal was 8.94 upbm affinity estimate (log intensity, higher = more binding, comparable within an allelic series).

Question: What about the binding signal (SIX6 [8]) of the same sequence?
Answer: The binding signal was 9.11 upbm affinity estimate (log intensity, higher = more binding, comparable within an allelic series).

Question: And the binding signal (HOXA2 [9])?
Answer: The binding signal was 6.97 upbm affinity estimate (log intensity, higher = more binding, comparable within an allelic series).

Question: What about the binding signal (SIX6 [10]) of the same sequence?
Answer: The binding signal was 9.14 upbm affinity estimate (log intensity, higher = more binding, comparable within an allelic series).

Question: And the binding signal (SIX6 [11])?
Answer: The binding signal was 9.14 upbm affinity estimate (log intensity, higher = more binding, comparable within an allelic series).

Question: And the binding signal (HOXA2 [12])?
Answer: Its binding signal is 10.1 upbm affinity estimate (log intensity, higher = more binding, comparable within an allelic series).

Question: And the binding signal (SIX6 [13])?
Answer: The binding signal was 9.05 upbm affinity estimate (log intensity, higher = more binding, comparable within an allelic series).

Question: What about the binding signal (SIX6 [14]) of the same sequence?
Answer: Its binding signal is 9.11 upbm affinity estimate (log intensity, higher = more binding, comparable within an allelic series).

Question: What about the binding signal (SIX6 [15]) of the same sequence?
Answer: Its binding signal is 9.08 upbm affinity estimate (log intensity, higher = more binding, comparable within an allelic series).

Question: What about the binding signal (HOXA2 [16]) of the same sequence?
Answer: The binding signal was 10.4 upbm affinity estimate (log intensity, higher = more binding, comparable within an allelic series).

Question: And the binding signal (HOXA2 [17])?
Answer: The binding signal was 7.1 upbm affinity estimate (log intensity, higher = more binding, comparable within an allelic series).

Question: For CGGCCTGC, which binding signal (SIX6 [1]) is on record?
Answer: Its binding signal is 8.86 upbm affinity estimate (log intensity, higher = more binding, comparable within an allelic series).

Question: What about the binding signal (SIX6 [2]) of the same sequence?
Answer: The binding signal was 8.66 upbm affinity estimate (log intensity, higher = more binding, comparable within an allelic series).

Question: What about the binding signal (SIX6 [3]) of the same sequence?
Answer: Its binding signal is 8.83 upbm affinity estimate (log intensity, higher = more binding, comparable within an allelic series).

Question: And the binding signal (SIX6 [4])?
Answer: Its binding signal is 8.82 upbm affinity estimate (log intensity, higher = more binding, comparable within an allelic series).

Question: What about the binding signal (SIX6 [5]) of the same sequence?
Answer: The binding signal was 8.8 upbm affinity estimate (log intensity, higher = more binding, comparable within an allelic series).

Question: What about the binding signal (SIX6 [6]) of the same sequence?
Answer: The binding signal was 8.73 upbm affinity estimate (log intensity, higher = more binding, comparable within an allelic series).

Question: What about the binding signal (SIX6 [7]) of the same sequence?
Answer: Its binding signal is 8.72 upbm affinity estimate (log intensity, higher = more binding, comparable within an allelic series).

Question: And the binding signal (SIX6 [8])?
Answer: Its binding signal is 8.88 upbm affinity estimate (log intensity, higher = more binding, comparable within an allelic series).

Question: What about the binding signal (SIX6 [10]) of the same sequence?
Answer: The binding signal was 8.8 upbm affinity estimate (log intensity, higher = more binding, comparable within an allelic series).

Question: What about the binding signal (SIX6 [11]) of the same sequence?
Answer: Its binding signal is 8.82 upbm affinity estimate (log intensity, higher = more binding, comparable within an allelic series).

Question: What about the binding signal (SIX6 [13]) of the same sequence?
Answer: Its binding signal is 8.8 upbm affinity estimate (log intensity, higher = more binding, comparable within an allelic series).

Question: What about the binding signal (SIX6 [14]) of the same sequence?
Answer: Its binding signal is 8.79 upbm affinity estimate (log intensity, higher = more binding, comparable within an allelic series).

Question: And the binding signal (SIX6 [15])?
Answer: Its binding signal is 8.82 upbm affinity estimate (log intensity, higher = more binding, comparable within an allelic series).

Question: With GGGGGGAC as the sequence, how does the binding signal (SIX6 [1]) read?
Answer: Its binding signal is 8.99 upbm affinity estimate (log intensity, higher = more binding, comparable within an allelic series).

Question: And the binding signal (SIX6 [2])?
Answer: Its binding signal is 8.81 upbm affinity estimate (log intensity, higher = more binding, comparable within an allelic series).

Question: What about the binding signal (SIX6 [3]) of the same sequence?
Answer: Its binding signal is 8.96 upbm affinity estimate (log intensity, higher = more binding, comparable within an allelic series).

Question: What about the binding signal (SIX6 [4]) of the same sequence?
Answer: The binding signal was 8.71 upbm affinity estimate (log intensity, higher = more binding, comparable within an allelic series).

Question: And the binding signal (SIX6 [5])?
Answer: Its binding signal is 8.97 upbm affinity estimate (log intensity, higher = more binding, comparable within an allelic series).

Question: And the binding signal (SIX6 [6])?
Answer: Its binding signal is 8.91 upbm affinity estimate (log intensity, higher = more binding, comparable within an allelic series).

Question: What about the binding signal (SIX6 [7]) of the same sequence?
Answer: The binding signal was 8.72 upbm affinity estimate (log intensity, higher = more binding, comparable within an allelic series).

Question: And the binding signal (SIX6 [8])?
Answer: Its binding signal is 8.92 upbm affinity estimate (log intensity, higher = more binding, comparable within an allelic series).

Question: What about the binding signal (SIX6 [10]) of the same sequence?
Answer: Its binding signal is 8.93 upbm affinity estimate (log intensity, higher = more binding, comparable within an allelic series).

Question: What about the binding signal (SIX6 [11]) of the same sequence?
Answer: Its binding signal is 9 upbm affinity estimate (log intensity, higher = more binding, comparable within an allelic series).

Question: And the binding signal (SIX6 [13])?
Answer: Its binding signal is 8.74 upbm affinity estimate (log intensity, higher = more binding, comparable within an allelic series).

Question: What about the binding signal (SIX6 [14]) of the same sequence?
Answer: The binding signal was 8.93 upbm affinity estimate (log intensity, higher = more binding, comparable within an allelic series).

Question: And the binding signal (SIX6 [15])?
Answer: Its binding signal is 8.96 upbm affinity estimate (log intensity, higher = more binding, comparable within an allelic series).

Question: With AGTGATAT as the sequence, how does the binding signal (SIX6 [1]) read?
Answer: The binding signal was 11.3 upbm affinity estimate (log intensity, higher = more binding, comparable within an allelic series).

Question: And the binding signal (SIX6 [2])?
Answer: Its binding signal is 10.3 upbm affinity estimate (log intensity, higher = more binding, comparable within an allelic series).

Question: And the binding signal (SIX6 [3])?
Answer: Its binding signal is 11.3 upbm affinity estimate (log intensity, higher = more binding, comparable within an allelic series).

Question: What about the binding signal (SIX6 [4]) of the same sequence?
Answer: The binding signal was 9.9 upbm affinity estimate (log intensity, higher = more binding, comparable within an allelic series).

Question: What about the binding signal (SIX6 [5]) of the same sequence?
Answer: Its binding signal is 10.8 upbm affinity estimate (log intensity, higher = more binding, comparable within an allelic series).

Question: And the binding signal (SIX6 [6])?
Answer: Its binding signal is 11 upbm affinity estimate (log intensity, higher = more binding, comparable within an allelic series).

Question: And the binding signal (SIX6 [7])?
Answer: The binding signal was 10.3 upbm affinity estimate (log intensity, higher = more binding, comparable within an allelic series).

Question: What about the binding signal (SIX6 [8]) of the same sequence?
Answer: Its binding signal is 11.2 upbm affinity estimate (log intensity, higher = more binding, comparable within an allelic series).

Question: And the binding signal (HOXB9 [18])?
Answer: Its binding signal is 9.87 upbm affinity estimate (log intensity, higher = more binding, comparable within an allelic series).

Question: What about the binding signal (SIX6 [10]) of the same sequence?
Answer: The binding signal was 11.1 upbm affinity estimate (log intensity, higher = more binding, comparable within an allelic series).

Question: And the binding signal (SIX6 [11])?
Answer: The binding signal was 11.2 upbm affinity estimate (log intensity, higher = more binding, comparable within an allelic series).

Question: What about the binding signal (SIX6 [13]) of the same sequence?
Answer: Its binding signal is 11 upbm affinity estimate (log intensity, higher = more binding, comparable within an allelic series).

Question: What about the binding signal (SIX6 [14]) of the same sequence?
Answer: Its binding signal is 11 upbm affinity estimate (log intensity, higher = more binding, comparable within an allelic series).

Question: And the binding signal (SIX6 [15])?
Answer: Its binding signal is 11.1 upbm affinity estimate (log intensity, higher = more binding, comparable within an allelic series).

Question: What about the binding signal (HOXB9 [19]) of the same sequence?
Answer: Its binding signal is 9.76 upbm affinity estimate (log intensity, higher = more binding, comparable within an allelic series).

Question: Which results are given for CGCTGCGC?
Answer: binding signal (SIX6 [1]): 8.99 upbm affinity estimate (log intensity, higher = more binding, comparable within an allelic series); binding signal (SIX6 [2]): 8.85 upbm affinity estimate (log intensity, higher = more binding, comparable within an allelic series); binding signal (SIX6 [3]): 8.98 upbm affinity estimate (log intensity, higher = more binding, comparable within an allelic series); binding signal (SIX6 [4]): 8.98 upbm affinity estimate (log intensity, higher = more binding, comparable within an allelic series); binding signal (SIX6 [5]): 8.92 upbm affinity estimate (log intensity, higher = more binding, comparable within an allelic series); binding signal (SIX6 [6]): 8.96 upbm affinity estimate (log intensity, higher = more binding, comparable within an allelic series); binding signal (SIX6 [7]): 8.93 upbm affinity estimate (log intensity, higher = more binding, comparable within an allelic series); binding signal (SIX6 [8]): 9 upbm affinity estimate (log intensity, higher = more binding, comparable within an allelic series); binding signal (SIX6 [10]): 9.06 upbm affinity estimate (log intensity, higher = more binding, comparable within an allelic series); binding signal (SIX6 [11]): 8.88 upbm affinity estimate (log intensity, higher = more binding, comparable within an allelic series); binding signal (SIX6 [13]): 9.02 upbm affinity estimate (log intensity, higher = more binding, comparable within an allelic series); binding signal (SIX6 [14]): 8.93 upbm affinity estimate (log intensity, higher = more binding, comparable within an allelic series); binding signal (SIX6 [15]): 8.95 upbm affinity estimate (log intensity, higher = more binding, comparable within an allelic series)
